Source: PubChem BioAssay (EPA / NIEHS)
Active and inactive are the calls of the source. Rule for the calls: active = hit-call score of the fitted dose curve at least 0.9, where 1 is the maximum; inactive = score below 0.9.

Key:
Conditions in all cases: mRNA level, 48 h; actives raise or lower the signal
CYP4A11 (gene 1579) = assay: LTEA_HepaRG_CYP4A11: Life Technologies and Expression Analysis (LTEA) Assay for CYP4A11 using HepaRG (AID 2283486)
Outline: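 Readout is CYP4A11 transcript level by qRT-PCR, normalized to three housekeeping genes and fitted bidirectionally against 0.5% DMSO. Human HepaRG cells were treated 48 h, in duplicate, with an 8-point half-log series topping at 100 uM.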

[1] = read-out: Cytochrome P450 3A4 (Homo sapiens) (UniProt P08684); assay: LTEA_HepaRG_CYP3A4: Life Technologies and Expression Analysis (LTEA) Assay for CYP3A4 using HepaRG (AID 2283487)
Outline: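 Differentiated HepaRG cells in serum-free induction medium exposed in duplicate for 48 h to 8 half-log concentrations up to 100 uM in 0.5% DMSO. CYP3A4 mRNA measured by qRT-PCR normalized to ACTB, GAPDH and POLR2A; bidirectional fit versus DMSO.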

[2] = read-out: DNA damage-inducible transcript 3 (DDIT3), DDIT3 (gene 1649); assay: LTEA_HepaRG_DDIT3: Life Technologies and Expression Analysis (LTEA) Assay for DNA damage-inducible transcript 3 (DDIT3) using HepaRG (AID 2283488)
Outline: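 HepaRG cells, 48 h after plating, exposed 48 h in serum-free induction medium to 8 half-log concentrations up to 100 uM in 0.5% DMSO, in duplicate. DDIT3 mRNA measured by TaqMan qRT-PCR, normalized to ACTB, GAPDH and POLR2A. Fitted bidirectionally against DMSO.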

[3] = read-out: Pro-epidermal growth factor (Homo sapiens) (UniProt P01133); assay: LTEA_HepaRG_EGF: Life Technologies and Expression Analysis (LTEA) Assay for Epidermal growth factor (EGF) using HepaRG (AID 2283489)
Outline: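 EGF transcript measured by Fluidigm TaqMan qRT-PCR with three housekeeping genes for normalization, 48 h after dosing HepaRG cultures in duplicate (top 100 uM, half-log steps, 0.5% DMSO vehicle). Gain or loss relative to DMSO fitted.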

[4] = read-out: Early growth response protein 1 (EGR1) transcription factor, EGR1 (gene 1958); assay: LTEA_HepaRG_EGR1: Life Technologies and Expression Analysis (LTEA) Assay for Early growth response protein 1 (EGR1) transcription factor using HepaRG (AID 2283490)
Outline: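 Differentiated human HepaRG cells in serum-free induction medium were exposed in duplicate for 48 h to eight concentrations (top 100 uM, half-log steps) in 0.5% DMSO. EGR1 mRNA was quantified by qRT-PCR, normalized to ACTB, GAPDH and POLR2A, and fitted bidirectionally versus DMSO.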

[5] = read-out: Ezrin (EZR), EZR (gene 7430); assay: LTEA_HepaRG_EZR: Life Technologies and Expression Analysis (LTEA) Assay for Ezrin (EZR) using HepaRG (AID 2283491)
Outline: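 Differentiated human HepaRG cells, 48 h after plating, were exposed in serum-free induction medium for 48 hours to eight half-log concentrations up to 100 uM in 0.5% DMSO. EZR mRNA was measured by TaqMan qRT-PCR, normalized to ACTB, GAPDH and POLR2A, and fitted bidirectionally against DMSO.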

[6] = read-out: Cytochrome P450 3A7 (Homo sapiens) (UniProt P24462); assay: LTEA_HepaRG_CYP3A7: Life Technologies and Expression Analysis (LTEA) Assay for CYP3A7 using HepaRG (AID 2283492)
Outline: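 CYP3A7 transcript measured by qRT-PCR (ACTB, GAPDH, POLR2A normalization) after 48 h chemical exposure of HepaRG cells in duplicate. Eight half-log concentrations, maximum 100 uM, 0.5% DMSO vehicle; bidirectional curve fitting against DMSO baseline.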

CYP3A5 (gene 1577) = assay: LTEA_HepaRG_CYP3A5: Life Technologies and Expression Analysis (LTEA) Assay for CYP3A5 using HepaRG (AID 2283493)
Outline: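 HepaRG cells, plated 48 h then in serum-free induction medium, dosed in duplicate for 48 h with eight half-log concentrations up to 100 uM in 0.5% DMSO. Gene mRNA by Fluidigm TaqMan qRT-PCR, normalized to ACTB, GAPDH, POLR2A.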

[7] = read-out: Fatty Acid-Binding Protein 1 (FABP1), FABP1 (gene 2168); assay: LTEA_HepaRG_FABP1: Life Technologies and Expression Analysis (LTEA) Assay for Fatty Acid-Binding Protein 1 (FABP1) using HepaRG (AID 2283494)
Outline: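 Differentiated human HepaRG cells were exposed in duplicate for 48 h in serum-free induction medium to 8-point half-log concentration series topping at 100 uM in 0.5% DMSO. FABP1 mRNA measured by TaqMan qRT-PCR, normalized to ACTB/GAPDH/POLR2A; bidirectional fit versus DMSO.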

[8] = read-out: Cytochrome P450 4A22 (Homo sapiens) (UniProt Q5TCH4); assay: LTEA_HepaRG_CYP4A22: Life Technologies and Expression Analysis (LTEA) Assay for Cytochrome P450 4A22 (CYP4A22) using HepaRG (AID 2283495)
Outline: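 Gene expression measured by qRT-PCR against three housekeeping genes (ACTB, GAPDH, POLR2A), with gain or loss fitted relative to 0.5% DMSO vehicle. HepaRG cultures received 48 h chemical treatment, top concentration 100 uM, half-log steps, duplicate wells.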

[9] = read-out: Cytochrome P450 7A1 (Homo sapiens) (UniProt P22680); assay: LTEA_HepaRG_CYP7A1: Life Technologies and Expression Analysis (LTEA) Assay for Cytochrome P450 7A1 (CYP7A1) using HepaRG (AID 2283496)
Outline: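 HepaRG cells plated 48 h, then switched to serum-free induction medium and exposed in duplicate for 48 h to 8-point half-log series from 100 uM in 0.5% DMSO. CYP7A1 mRNA by qRT-PCR (TaqMan), normalized to ACTB/GAPDH/POLR2A; bidirectional fit versus DMSO.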

[10] = read-out: Glutathione S-Transferase (GSTA2), GSTA2 (gene 2939); assay: LTEA_HepaRG_GSTA2: Life Technologies and Expression Analysis (LTEA) Assay for Glutathione S-Transferase (GSTA2) using HepaRG (AID 2283497)
Outline: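 Human HepaRG cells, plated 48 h, then exposed in serum-free induction medium for 48 h to eight half-log concentrations up to 100 uM in 0.5% DMSO, duplicate. GSTA2 mRNA by qRT-PCR, normalized to ACTB/GAPDH/POLR2A; bidirectional fit versus DMSO.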

[11] = read-out: Glutamate-cysteine ligase catalytic (GCLC), GCLC (gene 2729); assay: LTEA_HepaRG_GCLC: Life Technologies and Expression Analysis (LTEA) Assay for Glutamate-cysteine ligase catalytic (GCLC) using HepaRG (AID 2283498)
Outline: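 Differentiated human HepaRG cells, plated 48 h then switched to serum-free induction medium, were exposed in duplicate for 48 h to 8 half-log concentrations topping at 100 uM in 0.5% DMSO. GCLC mRNA was quantified by qRT-PCR against ACTB, GAPDH and POLR2A.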

[12] = read-out: growth arrest and DNA damage 45 (GADD45G), GADD45G (gene 10912); assay: LTEA_HepaRG_GADD45G: Life Technologies and Expression Analysis (LTEA) Assay for growth arrest and DNA damage 45 (GADD45G) using HepaRG (AID 2283499)
Outline: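 GADD45G transcript level by qRT-PCR (housekeeping-normalized: ACTB, GAPDH, POLR2A) after 48 h chemical treatment of a single HepaRG lot in serum-free induction medium; eight-point half-log series up to 100 uM in 0.5% DMSO, duplicates, up- or down-regulation scored.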

[13] = read-out: Glutamate-cysteine ligase regulatory (GCLM), GCLM (gene 2730); assay: LTEA_HepaRG_GCLM: Life Technologies and Expression Analysis (LTEA) Assay for Glutamate-cysteine ligase regulatory (GCLM) using HepaRG (AID 2283500)
Outline: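 Differentiated HepaRG cells exposed 48 h in serum-free induction medium to eight half-log concentrations up to 100 uM (0.5% DMSO). GCLM mRNA by TaqMan qRT-PCR, normalized to ACTB, GAPDH and POLR2A; bidirectional fit versus DMSO.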

[14] = read-out: Glutathione S-transferase M3 (GSTM3), GSTM3 (gene 2947); assay: LTEA_HepaRG_GSTM3: Life Technologies and Expression Analysis (LTEA) Assay for Glutathione S-transferase M3 (GSTM3) using HepaRG (AID 2283501)
Outline: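 GSTM3 transcript levels came from Fluidigm TaqMan qRT-PCR normalized to three housekeeping genes, fitted in both directions against DMSO. HepaRG cultures received chemicals for 48 h in serum-free induction medium (0.5% DMSO), 8 half-log concentrations up to 100 uM, duplicate.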

[15] = read-out: Heat shock 70 kDa protein 1 (HSPA1A), gene 3303; assay: LTEA_HepaRG_HSPA1A: Life Technologies and Expression Analysis (LTEA) Assay for Heat shock 70 kDa protein 1 (HSPA1A) using HepaRG (AID 2283502)
Outline: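 Human HepaRG cells in serum-free induction medium were exposed in duplicate for 48 h to 8 half-log concentrations, highest 100 uM, in 0.5% DMSO. HSPA1A mRNA read by TaqMan qRT-PCR, normalized to ACTB, GAPDH, POLR2A, fitted bidirectionally against DMSO.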

[16] = read-out: Hypoxia-inducible factor 1-alpha (Homo sapiens) (UniProt Q16665); assay: LTEA_HepaRG_HIF1A: Life Technologies and Expression Analysis (LTEA) Assay for Hypoxia-inducible factor 1 (HIF1A) Trancription factor using HepaRG (AID 2283503)
Outline: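 Differentiated HepaRG cells in serum-free induction medium exposed 48 h, in duplicate, to 8-point half-log series from 100 uM in 0.5% DMSO. HIF1A mRNA measured by TaqMan qRT-PCR, normalized to ACTB/GAPDH/POLR2A, fitted bidirectionally versus DMSO.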

[17] = read-out: 3-Hydroxy-3-Methylglutaryl-CoA Synthase 2 (HMGCS2), HMGCS2 (gene 3158); assay: LTEA_HepaRG_HMGCS2: Life Technologies and Expression Analysis (LTEA) Assay for 3-Hydroxy-3-Methylglutaryl-CoA Synthase 2 (HMGCS2) using HepaRG (AID 2283504)
Outline: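 Readout is HMGCS2 transcript by qRT-PCR, housekeeping-normalised (ACTB/GAPDH/POLR2A) and fitted bidirectionally against 0.5% DMSO. Differentiated HepaRG cells received chemicals 48 h, duplicate wells, eight half-log concentrations topping at 100 uM.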

HGF (gene 3082) = assay: LTEA_HepaRG_HGF: Life Technologies and Expression Analysis (LTEA) Assay for Hepatocyte Growth Facto (HGF) using HepaRG (AID 2283505)
Outline: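 HGF transcript was quantified by TaqMan qRT-PCR against three housekeeping genes after 48 h treatment of HepaRG cells. Exposure ran in duplicate over eight half-log steps topping at 100 uM in 0.5% DMSO vehicle.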

Measured: AC50

Chain of Hypoxia-inducible factor 1-alpha (Homo sapiens) (Q16665 whole entry, looked up): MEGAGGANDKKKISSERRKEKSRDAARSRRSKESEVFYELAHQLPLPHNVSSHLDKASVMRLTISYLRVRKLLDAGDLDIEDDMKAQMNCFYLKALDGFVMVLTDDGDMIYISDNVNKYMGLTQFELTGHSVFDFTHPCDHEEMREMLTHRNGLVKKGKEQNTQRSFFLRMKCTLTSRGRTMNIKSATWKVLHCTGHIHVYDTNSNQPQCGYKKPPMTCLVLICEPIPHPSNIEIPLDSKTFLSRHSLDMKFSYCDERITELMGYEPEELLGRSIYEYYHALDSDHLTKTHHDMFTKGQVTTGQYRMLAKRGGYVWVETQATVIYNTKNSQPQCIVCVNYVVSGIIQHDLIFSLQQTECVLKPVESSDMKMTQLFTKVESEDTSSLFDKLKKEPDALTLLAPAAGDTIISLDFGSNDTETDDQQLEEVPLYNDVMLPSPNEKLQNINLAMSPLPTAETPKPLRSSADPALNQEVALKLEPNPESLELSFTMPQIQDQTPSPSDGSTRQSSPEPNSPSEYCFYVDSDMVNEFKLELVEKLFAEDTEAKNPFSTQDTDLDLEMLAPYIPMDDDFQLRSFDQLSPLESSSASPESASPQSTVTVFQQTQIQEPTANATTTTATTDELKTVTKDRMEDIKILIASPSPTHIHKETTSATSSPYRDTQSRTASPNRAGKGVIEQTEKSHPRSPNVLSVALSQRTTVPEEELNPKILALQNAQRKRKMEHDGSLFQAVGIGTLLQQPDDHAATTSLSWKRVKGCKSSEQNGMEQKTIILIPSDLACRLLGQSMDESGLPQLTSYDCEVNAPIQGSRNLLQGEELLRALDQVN
Chain of Cytochrome P450 3A7 (Homo sapiens) (P24462 whole entry, looked up): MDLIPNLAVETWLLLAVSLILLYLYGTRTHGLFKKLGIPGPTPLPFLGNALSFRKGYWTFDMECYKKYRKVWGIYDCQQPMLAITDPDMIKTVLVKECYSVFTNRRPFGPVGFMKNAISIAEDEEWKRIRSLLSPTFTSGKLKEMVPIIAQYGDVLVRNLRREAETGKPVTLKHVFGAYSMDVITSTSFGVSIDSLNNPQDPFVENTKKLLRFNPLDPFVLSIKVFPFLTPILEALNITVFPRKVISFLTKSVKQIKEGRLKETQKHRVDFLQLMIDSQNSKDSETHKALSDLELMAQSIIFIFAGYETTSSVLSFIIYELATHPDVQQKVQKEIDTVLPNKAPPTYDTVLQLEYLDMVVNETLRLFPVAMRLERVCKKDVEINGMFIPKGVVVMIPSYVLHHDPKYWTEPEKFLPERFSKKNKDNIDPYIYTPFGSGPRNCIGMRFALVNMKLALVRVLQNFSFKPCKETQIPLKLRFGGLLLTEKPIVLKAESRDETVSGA
Chain of Cytochrome P450 3A4 (Homo sapiens) (P08684 whole entry, looked up): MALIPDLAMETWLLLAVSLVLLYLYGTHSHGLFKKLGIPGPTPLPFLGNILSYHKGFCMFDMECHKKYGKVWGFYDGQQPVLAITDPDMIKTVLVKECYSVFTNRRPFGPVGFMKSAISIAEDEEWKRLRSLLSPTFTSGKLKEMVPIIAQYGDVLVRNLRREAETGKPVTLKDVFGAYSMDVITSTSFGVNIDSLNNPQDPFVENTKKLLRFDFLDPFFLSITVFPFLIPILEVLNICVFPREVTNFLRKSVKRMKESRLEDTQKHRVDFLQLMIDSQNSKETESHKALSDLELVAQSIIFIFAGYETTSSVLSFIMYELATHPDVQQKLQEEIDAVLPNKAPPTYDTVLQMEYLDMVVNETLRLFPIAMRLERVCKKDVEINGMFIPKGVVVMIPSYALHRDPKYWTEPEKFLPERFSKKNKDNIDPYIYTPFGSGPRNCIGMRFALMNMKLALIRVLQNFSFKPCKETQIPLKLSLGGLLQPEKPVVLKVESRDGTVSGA

Cc1cc(SC2=C(O)C[C@@](CCc3ccc(N)cc3)(C(C)C)OC2=O)c(C(C)(C)C)cc1CO
active: CYP4A11 (gene 1579) 2.25 µM | [1] 0.344 µM | [3] 6.35 µM | [6] 151 nM | [7] 3.12 µM | [8] 1.67 µM | [9] 16.1 µM | [17] 16.8 µM
inactive: all other assays above

NC(=Nc1ccccc1)Nc1ccccc1
active: [2] 27.6 µM
not listed: [15]
inactive: all other assays above

CC(C)c1cccc(C(C)C)c1
not listed: [7]
inactive: all other assays above

CC(=O)OC1CC(C)OC(C)O1 (stereo not given)
not listed: [12]
inactive: all other assays above

CC(C)OC(=O)C(C)(C)Oc1ccc(C(=O)c2ccc(Cl)cc2)cc1
active: CYP4A11 (gene 1579) 3.85 µM | [5] 536 nM | [7] 50 µM | [8] 2.19 µM | [17] 4.29 µM
not listed: [12] | [16]
inactive: all other assays above

CC(=O)O[C@]1(C(C)=O)CC[C@H]2[C@@H]3C=C(Cl)C4=CC(=O)[C@@H]5C[C@@H]5[C@]4(C)[C@H]3CC[C@@]21C
active: [1] 36.5 µM | [2] 18.5 µM | CYP3A5 (gene 1577) 50 µM | [9] 59 µM | [10] 15.8 µM | [12] 50 µM | [17] 67.1 µM
not listed: [7] | [15] | [16]
inactive: all other assays above

NC=O
not listed: [7] | [15]
inactive: all other assays above
